Source: ChEMBL document CHEMBL4513216, “Probing the Open Global Health Chemical Diversity Library for Multistage-Active Starting Points for Next-Generation Antimalarials” (ACS Infect Dis, 2020)
Among all 69,000 compounds or so, about 8,600 (12%) showed an effect of 50% or more. The sample holds strong results, similar compounds and a random draw of the others, so the mix is not that of the screen.

Each compound was assayed on Plasmodium berghei (assay: Screen against P. berghei liver stage (PbLuc), transformed with Luciferase, at 10uM). Details: tested at 10 uM.
Format: functional, HepG2
`CN(C)c1ncc(-c2cncn2CCc2ccc3c(c2)OCCO3)cn1` showed an INHIBITION of -12.3%.
`Cc1nc(C)c(Cc2nc(C3CC3)n[nH]2)c(=O)[nH]1` gave an INHIBITION of 29%.
In the case of `OC[C@@H]1CCCN1c1ccc(-c2nc(COc3ccccc3)no2)cn1`, the INHIBITION is reported as 25.8%.
With `CN(Cc1ccccc1Cl)C(C(=O)O)c1ccc(F)c(CO)c1` (stereo not drawn) the INHIBITION was 63.8%.
`CC1(C2CCN(CC(N)=O)CC2)CN(Cc2ccccc2)C(=O)O1` (stereo not drawn) showed an INHIBITION of 1.5%.
Compound `CS(=O)(=O)N1Cc2ccccc2CC2(CCN(Cc3ccncc3)C2)C1` (stereo not drawn) has an INHIBITION of 38.3%.
With `Cc1cc(=O)n(CC(=O)NCC2CCCO2)c(-c2ccc(F)cc2)n1` (stereo not drawn) the INHIBITION was 50.1%.
`O=C(Cc1cccs1)NCC1(O)CCc2ccccc2C1` (stereo not drawn) was tested, and the INHIBITION was 37.4%.
For `Cc1nn(C)c(C)c1OCC(=O)NCc1cccc(C(=O)O)c1`, the INHIBITION was 38.6%.
`Cc1ncncc1C(=O)N1CCCC1c1c(C)nn(C)c1Cl` (stereo not drawn) showed an INHIBITION of 1.78%.
Compound `CN1CCO[C@@H]2CN(S(=O)(=O)c3ccccc3)C[C@@H]2C1` has an INHIBITION of 25.6%.
`O=C(c1ccc(CN2CCCCC2)cc1)N1CCCC1c1cccs1` (stereo not drawn) showed an INHIBITION of 31%.
With `O=C(NCCCO)c1cnc(-c2ccccc2)nc1O` the INHIBITION was 48.5%.
Compound `CN(C)CCOCC1CN(Cc2cccc(F)c2)Cc2nccn2C1` (stereo not drawn) has an INHIBITION of 86.7%.
`Cc1nn(C)c(C)c1CC(=O)NCc1ccnc(N2CCOCC2)c1` showed an INHIBITION of -34%.
With `CCN1C[C@H]2CCN(C(C)=O)CC[C@H]2S1(=O)=O` the INHIBITION was -26.8%.
`CC(C)N1CCC(C(=O)NC[C@H]2CCc3ccccc3O2)CC1` was tested, and the INHIBITION was 61.5%.
Compound `CC(C)=CCN1CCN(Cc2nccn2C)C(C)C1` (stereo not drawn) has an INHIBITION of 35.77%.
With `CN(Cc1ccco1)[C@@H]1CN(C(=O)C2CCOCC2)C[C@@H]2CCCO[C@@H]21` the INHIBITION was 37.1%.
`O=C(c1cscn1)N1CCc2ncnc(-c3cccnc3)c2CC1` gave an INHIBITION of 23.6%.
Work on `CCC1=NC(SCC(=O)c2ccc(C)cc2)c2cc(CC)sc2N1` (stereo not drawn) yielded an INHIBITION of 39.1%.
`Cc1ccc(N(Cc2ccco2)C(=O)Cc2cc(=O)n(C)[nH]2)cc1` gave an INHIBITION of 39.5%.
`COc1cc(CNCCn2cc(C)cn2)c2c(c1)CC(C)O2` (stereo not drawn) was tested, and the INHIBITION was 75.2%.
`CO[C@H]1CN(C(=O)c2ccc3oc(C)cc3c2)C[C@@]12CCCO2` gave an INHIBITION of 63.4%.
For `CCN(CC)S(=O)(=O)c1ccc(C(F)(F)F)cc1C#N`, the INHIBITION was 27.6%.
Compound `CCN(Cc1cn(C)nc1-c1ccc2c(c1)OCCO2)CC1CCCO1` (stereo not drawn) has an INHIBITION of 28.5%.
For `CC(Cn1ccnc1)NC(=O)N(C)Cc1ccco1` (stereo not drawn), the INHIBITION was 81%.
With `O=C([C@@H]1CCCN1c1nccc(Nc2ccccc2)n1)N1CCCCC1` the INHIBITION was 78.7%.
`CN(c1ccc(CNC(=O)c2ccc(O)nc2)cc1)C1CCCCC1` gave an INHIBITION of 67.8%.
`Cc1ccc(S(=O)(=O)NC(=O)C2(c3ccccc3)CCC2)c(C)c1` showed an INHIBITION of 21.1%.
For `COCc1nc(C(=O)N2CCCC(n3ccnc3C(C)C)C2)cs1` (stereo not drawn), the INHIBITION was 19.5%.
Compound `O=C(CCn1ccc2ccccc21)N1CCC(Nc2cccnn2)CC1` has an INHIBITION of -35.2%.
With `CCS(=O)(=O)N1CCC(c2nc3ccc(-c4ccccc4)cn3n2)CC1` the INHIBITION was 31.8%.
`Cc1[nH]nc(-c2ccc(F)cc2)c1CC(=O)NCC1CCOCC1` showed an INHIBITION of 9.55%.
`Cc1ccc(C)c(S(=O)(=O)CCN2CCc3c(ncn3C)C2)c1` was tested, and the INHIBITION was 19.4%.
Work on `Cc1ccn(CCC(=O)NCc2ccco2)n1` yielded an INHIBITION of 26%.
Compound `COCCN1CCCC1(C)c1nc(C)cc(N)n1` (stereo not drawn) has an INHIBITION of -3.94%.
In the case of `COc1cccc(-c2n[nH]cc2C(=O)NC(C)CC(=O)O)c1` (stereo not drawn), the INHIBITION is reported as 42.3%.
With `CC(=O)N1CCCC(C(=O)NCCc2ccc(F)c(Br)c2)C1` (stereo not drawn) the INHIBITION was 9.72%.
`CN(C(=O)Cn1nc(-c2ccc(F)cc2)oc1=O)c1ccccc1` showed an INHIBITION of 42.6%.
Compound `Cc1ccc(S(=O)(=O)N2CC[C@H]3CO[C@H](CN(C)C)[C@H]3C2)cc1` has an INHIBITION of 32.2%.
For `Cc1noc(C)c1CN(C)Cn1c(=O)n(C)c2ccccc21`, the INHIBITION was 28.2%.
For `Cc1nc(CN2CCCN(C(=O)c3c(C)oc(C)c3C)CC2)cs1`, the INHIBITION was -4.16%.
`Cc1cnccc1-c1cnn(CCNC(=O)c2ccncc2)c1C1CC1` was tested, and the INHIBITION was 48%.
With `CN(C)c1nc2c(c(=O)[nH]1)CCN(C(=O)C1CCCO1)C2` (stereo not drawn) the INHIBITION was 6.26%.
`COc1ccnc(N2CCCN(c3nc(C4CC4)ns3)CC2)n1` was tested, and the INHIBITION was 77.6%.
Compound `COc1cc(-c2cc(OC)c(OC)c(OC)c2)ncn1` has an INHIBITION of -7.79%.
For `Cc1cnn(CCNCC(=O)NCCOc2ccc(Cl)cc2)c1`, the INHIBITION was -0.96%.
Work on `CNS(=O)(=O)c1cccc(C(C)NCc2cccc(C)c2C)c1` (stereo not drawn) yielded an INHIBITION of 52.6%.
Work on `O=C(Cn1cccn1)NCC1(c2ccccc2)CC1` yielded an INHIBITION of -8.3%.
Work on `O=C(N1CCCCC1)N1CCN(c2ccc(Cl)nn2)C(=O)C1` yielded an INHIBITION of 30%.
With `Cc1nc(CO[C@H]2CN(C(=O)c3cccn3C)[C@@H]3COC[C@H]23)cs1` the INHIBITION was 38.5%.
`COc1ccc(OC)c(CN(Cc2ccco2)Cc2[nH]cnc2C)c1` gave an INHIBITION of 26.1%.
For `COCCCN(C)c1cc(C(F)(F)F)nc(-c2cccnc2)n1`, the INHIBITION was 59.4%.
`O=C(CN1CCOC1=O)N(Cc1ccccc1)Cc1nccs1` was tested, and the INHIBITION was 22.1%.
`CNC(=O)c1cc2c(nc1NCC1CC1)CCN(CC1CC1)CC2` was tested, and the INHIBITION was 8.67%.
Compound `COc1cccc(N2CCC(CNCc3cccc(C#N)c3)C2)c1` (stereo not drawn) has an INHIBITION of 26.4%.
`O=C(N1CCOCC1)N1CCN(c2ccnc3ccsc23)CC1` showed an INHIBITION of 5.76%.
For `Cc1nc(O)cc([C@@H]2CN(C(=O)C3CC3)C[C@H]2c2ccccc2F)n1`, the INHIBITION was 60.55%.
In the case of `CC(=O)N1CCCC1c1cncc(Oc2ccc(F)cc2)n1` (stereo not drawn), the INHIBITION is reported as 11.1%.
Work on `O=C(Cc1cccc(F)c1)N1CCn2cc(Cn3cccn3)nc2C1` yielded an INHIBITION of 26.4%.
In the case of `COC(=O)CCN1CCC(NC(=O)OC(C)(C)C)CC1`, the INHIBITION is reported as 50.2%.
For `O=C(c1cccc(F)c1)N1CCc2ncc(Cn3cccn3)n2CC1`, the INHIBITION was 3.58%.
`CCOCC1CN(c2ccncn2)Cc2cnn(CC3CC3)c21` (stereo not drawn) gave an INHIBITION of -8.19%.
Work on `Cc1ccccc1N1CC2(CCN(S(=O)(=O)c3cccs3)C2)CC1=O` (stereo not drawn) yielded an INHIBITION of 35.7%.
Compound `Cc1cc(CNC(=O)CCc2c(C)nc3cc(O)nn3c2C)no1` has an INHIBITION of 15.5%.
With `CN(C)C(=O)NCc1ncn2c1CN(Cc1ccco1)CCC2` the INHIBITION was 28.2%.
`Cn1nc(CN2CCCC2)c2c1CN(C(=O)Nc1cccc(F)c1)CC2` showed an INHIBITION of 20.1%.
